Non-standard residues stand in square brackets, D forms with d. Residues, ends and D or L forms follow the SMILES beside them. *: point of attachment. Nle = CCCC[C@H](N)C(=O)O; Cbz = O=C(OCc1ccccc1)*; CH2F = FC*
target: Glycogen synthase kinase-3 beta (Homo sapiens) (UniProt P49841); conditions: Compound concentration 20.0 uM
Sequence (P49841 whole entry, looked up): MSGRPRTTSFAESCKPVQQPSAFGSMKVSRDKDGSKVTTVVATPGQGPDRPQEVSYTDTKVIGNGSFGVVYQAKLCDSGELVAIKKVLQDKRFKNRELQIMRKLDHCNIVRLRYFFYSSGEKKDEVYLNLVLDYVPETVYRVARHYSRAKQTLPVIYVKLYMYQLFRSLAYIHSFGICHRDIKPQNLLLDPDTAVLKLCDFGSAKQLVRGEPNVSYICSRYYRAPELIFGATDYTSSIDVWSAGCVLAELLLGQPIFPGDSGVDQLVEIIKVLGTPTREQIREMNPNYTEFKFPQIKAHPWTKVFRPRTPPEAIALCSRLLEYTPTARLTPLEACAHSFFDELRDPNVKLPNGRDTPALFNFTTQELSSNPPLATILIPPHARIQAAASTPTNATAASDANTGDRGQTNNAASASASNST

| SMILES | ΔTm |
| --- | --- |
| Cc1noc(C)c1-c1cc(Cl)c(Nc2ccccc2C(=O)O)c(Cl)c1 | -0.39 °C |
| Cc1ncccc1-c1cnc(NCc2c(F)ccc3c2CCO3)n2cnnc12 | -0.06 °C |
| Fc1ccc(CNc2ncnc3ccc(F)cc23)cc1 | 0.18 °C |
| CCCC[C@@H](C=O)NC(=O)[C@H](CC(C)C)NC(=O)[C@H](CC(C)C)NC(C)=O (Ac-Leu-Leu-[Nle]-aldehyde) | -0.45 °C |
| Nc1ncnc2nc(-c3ccc(N4CCOCC4)nc3)cc(-c3cccc(Br)c3)c12 | -0.95 °C |
| COC(=O)CC[C@H](NC(=O)[C@H](Cc1c[nH]c2ccccc12)NC(=O)OCc1ccccc1)C(=O)N[C@@H](Cc1cnc[nH]1)C(=O)N[C@@H](CC(=O)OC)C(=O)CF (Cbz-WE(OMe)HD(OMe)-CH2F) | -0.68 °C |
| Cc1ccc(F)c2cc(C(=O)N[C@@H]3CCC[C@H](N4CC[C@H](N(C)S(C)(=O)=O)C4)C3)[nH]c12 | -1.31 °C |
| NC(=O)c1cnc(N[C@@H]2CCCC[C@@H]2N)nc1Nc1cccc(-n2nccn2)c1 | 5.98 °C |
| CN(CCCCCCNc1ccnc2cc(Cl)ccc12)CCCCCCNc1ccnc2cc(Cl)ccc12 | -0.7 °C |
| CCCOc1ccc(NC(=O)CN2CCN(C)CC2)cc1-c1nc(CC)c(CC)c(=O)[nH]1 | -0.28 °C |
| COc1cc(C(C)C)c2c(c1)S(=O)(=O)N(COc1cc(=O)n3cccc(OCCN4CCCCC4)c3n1)C2=O | 0.26 °C |
| O=C(CCl)Nc1ccc(S(=O)(=O)c2ccc(NC(=O)CCl)cc2)cc1 | 0.48 °C |
| CCn1c(=O)c(C)cn(Cc2nnc(-c3ccc(F)c(O)c3F)s2)c1=O | 0 °C |
| Cc1ncsc1-c1ccc([C@H](C)NC(=O)[C@@H]2C[C@@H](O)CN2C(=O)[C@@H](NC(=O)COCCCOCCNC(=O)C[C@@H]2N=C(c3ccc(Cl)cc3)c3c(sc(C)c3C)-n3c(C)nnc32)C(C)(C)C)cc1 | 0 °C |
| COc1cc2c(cc1OC)[C@H]1C[C@@H](OC(=O)[C@@H](N)C(C)C)[C@H](CC(C)C)CN1CC2 | -0.94 °C |
| CC(=O)OCCN1C(=O)c2c(C)nc3ccc(S(=O)(=O)N4CCOCC4)cc3c2C1=O | -0.73 °C |
| COc1cc(-c2cn(C)c(=O)c3cnccc23)cc(OC)c1CN(C)C | 0.26 °C |
| COc1cc(Nc2ncc(F)c(Nc3ccc4c(n3)N(COP(=O)(O)O)C(=O)C(C)(C)O4)n2)cc(OC)c1OC | -0.66 °C |
| O=C(NO)C(c1ccc(-c2ncc(C(F)(F)F)cn2)cc1)c1ccccc1F (stereo not given) | -0.7 °C |
| Cc1ccsc1C(=CCCN1CCC[C@@H](C(=O)O)C1)c1sccc1C | -0.18 °C |

| SMILES | ΔTm |
| --- | --- |
| NC(=O)c1cccc(NC(=O)CCC(=O)NCCc2cn(CCNS(=O)(=O)c3cccc(C(=O)O)c3)nn2)c1 | -1.06 °C |
| CC(C)c1ccc(C(=O)N=C(N)N)cc1S(C)(=O)=O | -0.76 °C |
| CCc1oc2ccccc2c1C(=O)c1cc(Br)c(O)c(Br)c1 | 0 °C |
| Cc1sc(C(=O)c2cncnc2N[C@@H]2C[C@H](COS(N)(=O)=O)[C@@H](O)C2)cc1[C@@H]1NCCc2ccc(Cl)cc21 | -1.26 °C |
| Nc1c[nH]c(=O)c2cc(-c3ccccc3)sc12 | -0.86 °C |
| O=C(O)CCNc1cc(N2CCc3ccccc3CC2)nc(-c2cccnc2)n1 | -0.02 °C |
| CC1(C)CC[C@]2(C(=O)O)CC[C@]3(C)C(=CC[C@@H]4[C@@]5(C)C=C(O)C(=O)C(C)(C)[C@@H]5CC[C@]43C)[C@@H]2C1 | -1.79 °C |
| Cn1ncc2c(-c3c(-c4ccc(F)cn4)nn4c3COC(C)(C)C4)ccnc21 | -0.58 °C |
| Cc1[nH]c2c(N3CCCCC3)c(-c3ccccc3)nn2c(=O)c1-c1ccc(O)cc1 | -1.39 °C |
| O=C1c2ccccc2C(=O)c2oc(-c3cccnc3)nc21 | 0.34 °C |
| Cn1c(NCCN(CCO)CCCc2ccc([N+](=O)[O-])cc2)cc(=O)n(C)c1=O | -0.66 °C |
| CC(C)[C@H](NC(=O)OCc1ccccc1)C(=O)NC(CC(=O)O)C(=O)CF (stereo not given in full) | 0.35 °C |
| CN(C)CCCNC(=O)c1ccc(-c2cc(O)c3ncccc3c2)cc1 | 0.54 °C |
| O=C(c1cc(Cc2n[nH]c(=O)c3ccccc23)ccc1F)N1CC(CNC2CC2)C1 | -0.61 °C |
| C[C@@H]1O[C@@H](CC(=O)O)CC2=C1C(=O)c1c(O)cccc1C2=O | -2.21 °C |
| Cc1ncsc1-c1ccc([C@H](C)NC(=O)[C@@H]2C[C@@H](O)CN2C(=O)[C@@H](NC(=O)CNC(=O)c2ccc(F)c(-c3ccc(N4C[C@@H](C)N(C)[C@@H](C)C4)c(NC(=O)c4c[nH]c(=O)cc4C(F)(F)F)c3)c2)C(C)(C)C)cc1 | -3.51 °C |
| C[C@@H]1OC(=O)NN=C1c1ccc(-c2ccc(F)cc2)c(C(F)(F)F)c1 | -7.28 °C |
| N#C[C@@H]1CCCN1C(=O)CNC(=O)c1ccnc2ccc(OCCCN3CCN(C(=O)CN4CCN(CC(=O)O)CCN(CC(=O)O)CCN(CC(=O)O)CC4)CC3)cc12 | -0.21 °C |
| O=C1C(=O)N(Cc2ccccc2)c2ccc(S(=O)(=O)N3CCC[C@H]3COc3ccc(C(F)(F)F)cc3)cc21 | -0.32 °C |
| CCCCN(Cc1ccc(C(=O)NO)cc1)C(=O)Nc1ccccc1 | -0.89 °C |
